Most compounds without a hit are left out; they make up all but 4.8% or so of the library.
S2 tox = viability counter-screen for ATXN expression inhibitors | S2 cells (HEK-293 line with an ATXN2-luciferase reporter) viability, CellTiter-Fluor protease fluorescence, 24 h | Potency, µM (series often up to 56.7 µM), hits mostly cytotoxic | 400,000 compounds, 0.49% hits; note: nearly all actives have a fitted effect of over 40% in size
ATXN2 expr inh = ATXN2 expression inhibition; HEK-293 ATXN2-luciferase reporter, luminescence, 24 h; Potency, µM (top dose mostly 57 µM), most hits filed as inhibitors; 360,000 compounds, 0.72% hits; note: nearly all actives have a fitted effect of over 55% in size
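qHTS (up to 57 uM final) was run with 24 h compound exposure of reporter cells at 37 °C. Each well was multiplexed: SteadyGlo luminescence measured ATXN2-luciferase expression after a fluorogenic Gly-Phe-AFC viability readout (25 uM final).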
USP2a block = USP2a (human) protease inhibition; O75604; AID 463254; Potency, µM (series often up to 38.3 µM), most hits filed as inhibitors; USP2 core, Ub-CHOP2 coupled fluorogenic reporter, 485/531; 330,000 compounds, 0.01% hits
Target sequence (O75604 whole entry, looked up): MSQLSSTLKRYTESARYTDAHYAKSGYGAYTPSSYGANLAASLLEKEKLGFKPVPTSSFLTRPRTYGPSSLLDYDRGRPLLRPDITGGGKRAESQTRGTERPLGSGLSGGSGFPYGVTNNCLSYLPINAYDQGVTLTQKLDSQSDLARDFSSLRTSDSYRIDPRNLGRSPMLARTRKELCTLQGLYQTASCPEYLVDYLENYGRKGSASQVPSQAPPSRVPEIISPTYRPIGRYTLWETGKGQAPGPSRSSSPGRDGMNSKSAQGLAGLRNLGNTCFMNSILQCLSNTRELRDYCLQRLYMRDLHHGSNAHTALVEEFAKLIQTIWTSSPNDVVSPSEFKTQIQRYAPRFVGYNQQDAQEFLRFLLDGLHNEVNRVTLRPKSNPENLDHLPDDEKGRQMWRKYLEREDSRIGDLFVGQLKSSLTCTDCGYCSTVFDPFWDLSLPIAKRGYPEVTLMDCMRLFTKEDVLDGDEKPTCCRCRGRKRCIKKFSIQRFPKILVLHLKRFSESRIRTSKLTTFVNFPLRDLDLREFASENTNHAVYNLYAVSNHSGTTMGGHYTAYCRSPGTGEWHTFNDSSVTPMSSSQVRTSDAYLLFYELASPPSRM
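USP2 core (10nM final) preincubated 30min RT with compound in 20mM Tris-HCl pH 8.0, 2mM CaCl2, 2mM beta-mercaptoethanol, 0.05% CHAPS; 25nM Ub-CHOP2 plus 25nM reporter substrate added, fluorescence (Ex485/Em531) read after 60min.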
USP1-UAF1 inh = blocks the human USP1/UAF1 deubiquitinase complex; O94782; recombinant USP1/UAF1, Ub-Rhodamine cleavage fluorescence; Potency, µM (top dose mostly 57.1 µM), usual class: inhibitors; 390,000 compounds, 0.23% hits; AID 743255; note: nearly all actives have a fitted effect of over 60% in size
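1 nM enzyme complex + cpd, 15 min RT; start with Ub-Rho 150nM final; kinetic fluorescence ex 480/em 540, 6 reads q60 s. Buffer 50mM HEPES pH 7.8, 0.5mM EDTA, 0.1 mg/ml BSA, 1mM TCEP, 0.01% Tween-20.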
IL-1B inflam inh = inflammasome signaling inhibition, IL-1 beta readout; THP-1 LPS/ATP IL-1B secretion, AlphaLISA, 16 h; hits give low values; activity change, % at 57.5 µM; 360,000 compounds, 4.7% hits; in the data active = activity change below about -50%; inconclusive = mostly about -30% to -49%
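Secreted IL-1B measured by AlphaLISA bead assay after 16 h compound exposure of THP-1 cells; compounds (final up to 57.5 uM) added 1 h before LPS (250 ng/mL) and ATP (1.25 mM) stimulation; lower signal means less secretion.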
A number is an active result; [ ] = remark or other dose. Unless noted, calls come from the whole dose curve; as a rule, active = well fitted curve in the direction sought with a large enough effect; inconclusive = small, poorly fitted or top-dose-only effect, or another doubt; inactive = no such curve, though single readings can be large; an effect the other way counts as inactive or inconclusive.

What do the screens show for `Cc1cccc(-n2nc3c([n+]2[O-])CCc2nonc2-3)c1C`?
S2 tox: inconclusive; ATXN2 expr inh: inactive; USP2a block: inactive; USP1-UAF1 inh: inactive; IL-1B inflam inh: inactive

What do the screens show for `Cc1cc(S(=O)(=O)NC2CCN(Cc3ccccc3)CC2)c(C)cc1Cl`?
S2 tox: inactive; ATXN2 expr inh: inactive; USP2a block: inactive; USP1-UAF1 inh: inactive; IL-1B inflam inh: -96

Results for CCOc1ccc(N2C=Nc3ccc(OCC)cc3C2)cc1 ?
S2 tox: inconclusive; USP2a block: inactive; USP1-UAF1 inh: inactive; IL-1B inflam inh: -60

What do the screens show for `CC(C)COc1ccc(C(=O)N(CC(=O)Nc2ccccc2C(F)(F)F)Cc2ccco2)cc1`?
S2 tox: inactive; ATXN2 expr inh: inactive; USP2a block: inactive; USP1-UAF1 inh: inactive; IL-1B inflam inh: -72

Results for C/C(=N\NC(=O)CSCc1ccc([N+](=O)[O-])cc1)c1ccccc1O ?
S2 tox: inconclusive; ATXN2 expr inh: 17.8µM; USP2a block: inactive; USP1-UAF1 inh: inactive; IL-1B inflam inh: inactive

Results for CCOC(=O)c1ccc(S(=O)(=O)N2CCN(C/C=C/c3ccccc3)CC2)cc1 ?
S2 tox: inactive; ATXN2 expr inh: inactive; USP2a block: inactive; USP1-UAF1 inh: inactive; IL-1B inflam inh: inactive

How did Cc1ccc(NC(CNS(=O)(=O)c2ccc(Cl)cc2)c2ccccc2)cc1 (centres undefined) do in these assays?
S2 tox: inactive; ATXN2 expr inh: inconclusive; USP2a block: inactive; USP1-UAF1 inh: inactive; IL-1B inflam inh: inconclusive

What do the screens show for `O=C(Nc1ccccc1N1CCN(C(=O)c2ccccc2)CC1)c1cccc(Cl)c1`?
S2 tox: inactive; USP2a block: inactive; USP1-UAF1 inh: inactive; IL-1B inflam inh: inactive

How did CC(C)N(C(=S)NCc1ccccc1)C(C)C do in these assays?
S2 tox: inactive; USP2a block: inactive; USP1-UAF1 inh: inactive; IL-1B inflam inh: inactive

Results for COc1cc(OC)cc(C(=O)N2CCN(C(=O)c3ccc(-c4ccccc4)cc3)CC2)c1 ?
S2 tox: inactive; ATXN2 expr inh: inactive; USP2a block: inactive; USP1-UAF1 inh: inactive; IL-1B inflam inh: -68.0

How did COc1cc(/C=N\Nc2nc(-c3ccc(C)cc3)c(NC(C)=O)s2)ccc1O do in these assays?
S2 tox: inactive; ATXN2 expr inh: inactive; USP2a block: inactive; USP1-UAF1 inh: inactive; IL-1B inflam inh: -62

How did COc1ccc2nc(NC(=O)C3CCN(S(=O)(=O)c4cccs4)CC3)sc2c1 do in these assays?
S2 tox: inactive; ATXN2 expr inh: inconclusive; USP2a block: inactive; USP1-UAF1 inh: inactive; IL-1B inflam inh: -74.6

What do the screens show for `Cc1ccc(C(=O)Nc2ccccc2N2CCN(C(=O)C(C)C)CC2)cc1`?
S2 tox: inconclusive; ATXN2 expr inh: inactive; USP2a block: inactive; USP1-UAF1 inh: inactive; IL-1B inflam inh: inactive

What do the screens show for `COc1ccccc1CCNC(=O)Cn1ccc2cc(S(=O)(=O)N3CCC(C)CC3)ccc21`?
S2 tox: inactive; ATXN2 expr inh: inactive; USP2a block: inactive; USP1-UAF1 inh: inactive; IL-1B inflam inh: inconclusive

Results for Cc1ccc(-n2c(SCC(=O)Nc3cccc(S(=O)(=O)NC4=NCCCCC4)c3)nc3ccccc3c2=O)cc1C ?
S2 tox: inconclusive; ATXN2 expr inh: inactive; USP2a block: inactive; USP1-UAF1 inh: inactive; IL-1B inflam inh: inactive

Results for C/C(N)=C(/C#N)C(=O)COC(=O)c1cccc(O)c1 ?
S2 tox: inconclusive; ATXN2 expr inh: inactive; USP2a block: inactive; USP1-UAF1 inh: inactive; IL-1B inflam inh: -54.1

What do the screens show for `COc1ccc(/C=C/C(=O)N(C)c2ccccc2C(=O)O)cc1`?
ATXN2 expr inh: inactive; USP2a block: inactive; USP1-UAF1 inh: inactive; IL-1B inflam inh: inactive

How did C=CC[C@H](CC(=O)N(CCO)Cc1ccccc1)C(=O)NC[C@@H](OC(=O)[C@@H](CC=C)Cc1ccc(F)cc1)c1ccccc1 do in these assays?
ATXN2 expr inh: inconclusive; USP2a block: inactive; USP1-UAF1 inh: inactive; IL-1B inflam inh: -69.4

What do the screens show for `CCn1c(/C=C/Nc2ccccc2)[n+](CC)c2cc(Cl)c(Cl)cc21`?
S2 tox: 32µM; ATXN2 expr inh: inconclusive; USP2a block: inactive; USP1-UAF1 inh: inactive; IL-1B inflam inh: inactive

Results for Cc1cc(SCC(=O)Nc2cccc(S(=O)(=O)NC3=NCCCCC3)c2)c(C)cc1Br ?
S2 tox: inactive; ATXN2 expr inh: inconclusive; USP2a block: inactive; USP1-UAF1 inh: inactive; IL-1B inflam inh: -64

How did COc1ccccc1-c1ccc(C(=O)N2CCC(N3CCc4ccccc4C3)CC2)c(N(C)CC2COCCO2)n1 (centres undefined) do in these assays?
S2 tox: inactive

Results for COc1cc(CNCc2cccs2)ccc1OCc1ccccc1 ?
S2 tox: inconclusive; ATXN2 expr inh: inactive; USP2a block: inactive; USP1-UAF1 inh: inactive; IL-1B inflam inh: inactive

How did COc1ccc(CCN(C(=O)c2snc(C(N)=O)c2N)C(C(=O)NCC2CCCO2)c2ccc(F)cc2)cc1OC (centres undefined) do in these assays?
S2 tox: inactive; ATXN2 expr inh: inactive; USP2a block: inactive; USP1-UAF1 inh: inactive; IL-1B inflam inh: inactive

What do the screens show for `O=C(Nc1ccc(NC(=O)c2ccco2)cc1)c1ccco1`?
S2 tox: inactive; ATXN2 expr inh: inactive; USP2a block: inactive; USP1-UAF1 inh: inactive; IL-1B inflam inh: inactive

Results for CCCC(=O)NC(c1ccco1)c1cc(Cl)c2cccnc2c1O (centres undefined) ?
S2 tox: inconclusive; ATXN2 expr inh: 25.1µM; USP2a block: inactive; USP1-UAF1 inh: inactive; IL-1B inflam inh: inactive

What do the screens show for `COc1ccc(C(=O)NCc2nnc(SCC(=O)N3CCCC3)o2)cc1OC`?
S2 tox: inactive; ATXN2 expr inh: inactive; USP2a block: inactive; USP1-UAF1 inh: inactive; IL-1B inflam inh: -55.4

How did O=C(O)CCCN1C(=O)/C(=C\c2ccccc2OCc2ccccc2)SC1=S do in these assays?
S2 tox: inactive; ATXN2 expr inh: inactive; USP2a block: inactive; USP1-UAF1 inh: inconclusive; IL-1B inflam inh: inactive

How did COc1cc(/C=C/C(=O)OCC(=O)N2CCC(Cc3ccccc3)CC2)ccc1O do in these assays?
ATXN2 expr inh: inactive; USP2a block: inactive; USP1-UAF1 inh: inactive; IL-1B inflam inh: -69.8

Results for CC1=NN(c2ccccc2)C(=O)/C1=C/c1cccs1 ?
S2 tox: inactive; ATXN2 expr inh: inactive; USP2a block: inactive; USP1-UAF1 inh: inactive; IL-1B inflam inh: inactive

Results for CCCCCc1ccc(OCCCC[n+]2cccc(C)c2)c(CCCCC)c1 ?
S2 tox: inconclusive; ATXN2 expr inh: 10µM; USP2a block: inactive; USP1-UAF1 inh: inconclusive; IL-1B inflam inh: -96

How did CCOC(=O)CSc1n[nH]c(NS(=O)(=O)c2ccccc2C(F)(F)F)n1 do in these assays?
S2 tox: inactive; ATXN2 expr inh: inactive; USP2a block: inactive; USP1-UAF1 inh: inactive; IL-1B inflam inh: -77

Results for CCOc1ccc(C2c3cc(OCC)c(OCC)cc3CC(=O)N2c2ccc(C(=O)O)cc2)cc1OCC (centres undefined) ?
S2 tox: inactive; ATXN2 expr inh: inactive; USP1-UAF1 inh: inactive

How did Cc1cccc2nc(CSc3nc4ccccc4[nH]3)cn12 do in these assays?
S2 tox: inactive; ATXN2 expr inh: inactive; USP2a block: inactive; USP1-UAF1 inh: inactive; IL-1B inflam inh: -66

What do the screens show for `Cc1ccc(NC2=CC(=O)CC(C)(C)C2)c(N)c1`?
S2 tox: inactive; ATXN2 expr inh: inactive; USP2a block: inactive; USP1-UAF1 inh: inactive; IL-1B inflam inh: inactive

High-throughput results (PubChem)
